From ChEMBL document CHEMBL3433997, “St. Jude Leishmania screening dataset” (2016) come the findings set out here.

Type in all cases: functional
The target in assay [1] is Solute carrier family 2, facilitated glucose transporter member 1 (Homo sapiens) (UniProt P11166). Nature of the assay: ST_JUDE_LEISH: Cytotoxicity at 2uM final concentration against transgenic Leishmania Mexicana promastigotes LmGLUT1 that are glucose transport deficient and complemented with the human glucose transporter GLUT1. Activity is measured by DNA content using SYBR green in vitro.
Chain of Solute carrier family 2, facilitated glucose transporter member 1 (Homo sapiens) (P11166 whole entry): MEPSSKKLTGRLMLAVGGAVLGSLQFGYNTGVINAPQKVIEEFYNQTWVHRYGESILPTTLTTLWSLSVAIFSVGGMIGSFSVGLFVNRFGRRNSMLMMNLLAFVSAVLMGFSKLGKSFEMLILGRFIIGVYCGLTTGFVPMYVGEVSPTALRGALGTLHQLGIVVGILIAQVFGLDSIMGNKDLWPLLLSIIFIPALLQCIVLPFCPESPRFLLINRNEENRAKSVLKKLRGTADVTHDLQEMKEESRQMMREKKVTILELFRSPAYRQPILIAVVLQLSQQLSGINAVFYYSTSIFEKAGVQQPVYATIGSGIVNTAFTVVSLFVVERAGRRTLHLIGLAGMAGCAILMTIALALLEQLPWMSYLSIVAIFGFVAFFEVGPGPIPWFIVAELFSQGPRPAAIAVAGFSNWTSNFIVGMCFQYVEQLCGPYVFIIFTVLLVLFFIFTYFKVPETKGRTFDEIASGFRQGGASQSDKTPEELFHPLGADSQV

Assay [2] deals with Hexose transporter 1 (Plasmodium falciparum) (UniProt O97467). Nature of the assay: ST_JUDE_LEISH: Cytotoxicity at 2uM final concentration against transgenic Leishmania Mexicana promastigotes LmPfHT that are glucose transport deficient and complemented with the Plasmodium falciparum hexose transporter. Activity is measured by DNA content using SYBR green in vitro.
Assay [3] deals with Glucose transporter (Leishmania mexicana) (UniProt O61059). As to the kind of experiment: ST_JUDE_LEISH: Cytotoxicity at 2uM final concentration against transgenic Leishmania Mexicana promastigotes LmGT2 that are glucose transport deficient and complemented with the L. Mexicana glucose transporter 2. Activity is measured by DNA content using SYBR green in vitro.

`O=C(/C=C/c1ccccc1)N1CCOC(CCN2CCC(c3ccccc3)CC2)(c2ccc(Cl)c(Cl)c2)C1` (stereo not drawn): the inhibition (commonly the relative decrease from the control value, in per cent) was 13.3% in assay [1], 7.51% in assay [2] and 7.43% in assay [3].

With `COc1cc(Nc2ncc3c(C)nc(-c4cc5ccccc5[nH]4)n3n2)cc(OC)c1OC`, the inhibition in assay [1] was 4.94%; in assay [2], 5.87%; in assay [3] it was 2.06%.

On to `Cc1cnc(N2CCN(CCCN3CCCC3)CC2)nc1Oc1ccc(-n2ccnc2)cc1`, for which the inhibition in assay [1] amounted to 2.28%; in assay [2] it was 2%; in assay [3], 3.96%.

Consider `COc1ccc(N2CCN(CCCCNCc3ccc(NC(=O)c4cc(Cl)cc(Cl)c4)cc3)CC2)c(OC)c1`, for which the inhibition in assay [1] came to 3.33%; in assay [2], 2.32%; in assay [3] it was 1.31%.

Turning to `COc1cc(C=Cc2ccc3ccccc3n2)cc(Br)c1OCC(=O)N(C)C`, the inhibition in assay [1] is 6.85%; in assay [2], -1.14%; in assay [3], -0.95%.

Consider `CCCNCc1ccc(-c2ccc(CN(CCOC)C(=O)/C=C/c3ccccc3C)cc2)nc1`, for which the inhibition amounted to 9.67% in assay [1], 6.69% in assay [2] and 6.86% in assay [3].

For `CS(=O)(=O)N1CC2(CCN(CCC(NC(=O)Nc3ccccc3)c3ccc(Cl)c(Cl)c3)CC2)c2ccccc21` (stereo not drawn), the inhibition came to 3.59% in assay [1], 3.17% in assay [2] and 3.05% in assay [3].

`Cc1cc(N2CCCCC2)nc2ccc(NC(=O)c3cccc([N+](=O)[O-])c3)cc12`: the results for the inhibition in assay [1], in assay [2] and in assay [3] were 4.97%, 4.4% and 6.58%, respectively.

Consider `Cn1c(Nc2cc(C(C)(C)C)on2)nc2cc(Nc3ccnc(Nc4ccc(CS(C)(=O)=O)cc4)n3)ccc21`, for which the values for the inhibition in assay [1], in assay [2] and in assay [3] were 1.46%, 1.48% and 2.34%, respectively.

For `Cc1nc(C)c(C2CCC(c3ccc(Cl)cc3)CC2)c(O)c1Cl` (stereo not drawn), the inhibition in assay [1] is 5.98%; in assay [2] it was 56.3%; in assay [3] it was -0.48%.

Regarding `CC1CCCN(C(=O)c2cc(-c3ccccn3)nc3c(Cl)cccc23)C1` (stereo not drawn), the inhibition in assay [1] stood at 2.19%; in assay [2], 1.26%; in assay [3], 1.25%.

Take `NC1=NC(c2ccccc2)(c2ccccc2)C(=O)N1CC1CCC1`: the inhibition came out at 0.06% in assay [1], 2.21% in assay [2] and 0.31% in assay [3].

As for `COC(=O)c1cccc(CNCc2cccc(-c3ccc(-c4nc5cccc(C)c5[nH]4)cc3)c2)c1`, the inhibition in assay [1] was 11.9%; in assay [2] it was 7.9%; in assay [3], 8.52%.

For `Cc1cc(C(=O)Nc2ccc(-c3nc4ccccc4[nH]3)cc2)ccc1[N+](=O)[O-]`, the inhibition in assay [1] was 3.49%; in assay [2] it was 1.97%; in assay [3], -1.54%.

For the compound `CC(Cc1ccc(C(=O)Nc2ccc(CC(C)NCCc3cccc(Cl)c3)cc2)cc1)NCCc1ccc(C(F)(F)F)cc1` (stereo not drawn), the inhibition in assay [1] is 56.4%; in assay [2], 37.1%; in assay [3], 48.1%.

With `CN1CCC(N2CCN(Cc3ccc(-c4ccc(-c5nc6cc(F)ccc6[nH]5)s4)cc3)CC2)CC1`, the inhibition in assay [1] is 2.75%; in assay [2] it was 2.55%; in assay [3], -0.25%.

`O=c1cc(NCCCNCc2cc(Cl)cc(Cl)c2OCc2ccc(Cl)cc2)[nH]c2ccccc12`: the inhibition in assay [1] worked out at 1.67%; in assay [2] it was 0.9%; in assay [3], 3.19%.

On to `Cc1csc(-c2nc(NCCc3c(C)noc3C)ncc2-c2ccsc2)n1`, for which the inhibition in assay [1] was determined as 8.17%; in assay [2], 11.5%; in assay [3], 10.2%.

Turning to `COc1ccc2ccc(F)c(CC(=O)N3CCOC(CNCc4cccc(-c5ccc(F)cc5)n4)C3)c2n1` (stereo not drawn), the inhibition in assay [1] was -1.79%; in assay [2], 0.05%; in assay [3], -0.12%.

In the case of `CN1CCN(CCCN(Cc2cccc(-c3cccc(CNCc4ccc5c(c4)OCO5)c3)c2)C(=O)CCC2CCCC2)CC1`, the inhibition was 16.7% in assay [1], 12.2% in assay [2] and 10.4% in assay [3].

With `CC(C)c1sc(N2CCN(C)CC2)nc1C(=O)NCCc1ccc(Br)cc1`, the inhibition in assay [1] came to 3.06%; in assay [2], 1.28%; in assay [3], 2.14%.

As for `CCCc1cc(OC)c(CC2c3cc(O)c(Cl)cc3CCN2C)cc1OC` (stereo not drawn), the inhibition turned out to be 9.73% in assay [1], 7.17% in assay [2] and 14.9% in assay [3].

`Nc1nc(N)c2c(Cl)c(CNc3cccc(C(=O)O)c3)ccc2n1`: the results for the inhibition in assay [1], in assay [2] and in assay [3] were 3.95%, 2.84% and 3.26%, respectively.

With `O=C(/C=C/c1ccc(Cl)c(Cl)c1)NCCCCCN1CCC(CCNC(=O)C2(c3ccc(Cl)cc3)CC2)CC1`, the inhibition in assay [1] was 16.5%; in assay [2], 6.12%; in assay [3] it was 3.58%.

For `CC(=O)N(Cc1ccc(CC(C)NCCc2cccc(Cl)c2)cc1)Cc1ccc(CC(C)NCCc2cccc(Cl)c2)cc1` (stereo not drawn), the inhibition stood at 83.6% in assay [1], 72.7% in assay [2] and 99.7% in assay [3].

For the compound `C=CCc1cc(Br)ccc1OCCCON1C(N)=NC(N)=NC1(C)C`, the inhibition in assay [1] was determined as 19.1%; in assay [2], 27.3%; in assay [3], 17.7%.

As to `O=C(C=Cc1ccc(Cl)c(Cl)c1)NCCCCCN1CCCC(CCCNS(=O)(=O)c2cccc3cccnc23)C1` (stereo not drawn), the inhibition is 5.85% in assay [1], 5.36% in assay [2] and -0.71% in assay [3].

In the case of `Nc1c2ccccc2nc2cc(Cl)ccc12`, the inhibition in assay [1] turned out to be 3.29%; in assay [2] it was 1.91%; in assay [3], 1.91%.

With `NCc1cccc(-c2ccc(CNC3CCN(Cc4ccccc4)CC3)cc2)c1`, the inhibition in assay [1] is 6.37%; in assay [2] it was 2.02%; in assay [3], -1.34%.

`O=C(Nc1ccc(Cl)cc1)Nc1ccc2nonc2c1`: the inhibition in assay [1] amounted to 0.79%; in assay [2] it was 1.43%; in assay [3] it was 0.9%.

For the compound `COc1ccc(C(C)Nc2nc(N)c3cc(OC)c(OC)cc3n2)cc1` (stereo not drawn), the figures for the inhibition in assay [1], in assay [2] and in assay [3] were 4.72%, 4.66% and 4.42%, respectively.

Turning to `COc1ccc2ncc(F)c(CCN3C4CCC3CC(NCc3cc5c(cn3)OCS5)C4)c2n1` (stereo not drawn), the inhibition came out at 32.5% in assay [1], 41.5% in assay [2] and 64.1% in assay [3].

`O=C(NCc1ccccc1)Nc1cccc(-c2cccc(-c3nc4cc(C(F)(F)F)ccc4[nH]3)c2)c1`: the inhibition amounted to 4.49% in assay [1], 4.71% in assay [2] and 6.02% in assay [3].

Take `CC(Cc1ccc(NS(=O)(=O)c2ccc(CC(C)NCCc3cccc(Cl)c3)cc2)cc1)NCCc1cccc(Cl)c1` (stereo not drawn): the results for the inhibition in assay [1], in assay [2] and in assay [3] were 0.89%, 9.69% and 7.25%, respectively.

Take `Cc1cc(N2CCCC2)nc(Nc2ccc(NC(=O)CC(C)C)cc2)n1`: the inhibition in assay [1] turned out to be 1%; in assay [2], 3.11%; in assay [3], 2.23%.

For the compound `COc1ccc(Nc2nccc(-c3c(-c4cccc(NC(=O)c5c(F)cccc5F)c4)nn4ccccc34)n2)cc1Cl`, the inhibition in assay [1] is 0.2%; in assay [2] it was 1.51%; in assay [3] it was -0.51%.
